GPT2 inhibitor: blocks human glutamate pyruvate transaminase 2. Q8TD30. Recombinant GPT2, coupled pyruvate oxidase/HRP Amplex Red fluorescence. AID 1671188. Potency, µM (titrated, usually from 57.7 µM), inactives show top-dose activity change, negative = inhibition, hits mostly inhibitors. 0.25% of 100,000 active; note: potency is the fitted concentration of half-maximal effect; nearly all actives have a fitted effect of over 60% in size
Target sequence (Q8TD30 whole entry, looked up): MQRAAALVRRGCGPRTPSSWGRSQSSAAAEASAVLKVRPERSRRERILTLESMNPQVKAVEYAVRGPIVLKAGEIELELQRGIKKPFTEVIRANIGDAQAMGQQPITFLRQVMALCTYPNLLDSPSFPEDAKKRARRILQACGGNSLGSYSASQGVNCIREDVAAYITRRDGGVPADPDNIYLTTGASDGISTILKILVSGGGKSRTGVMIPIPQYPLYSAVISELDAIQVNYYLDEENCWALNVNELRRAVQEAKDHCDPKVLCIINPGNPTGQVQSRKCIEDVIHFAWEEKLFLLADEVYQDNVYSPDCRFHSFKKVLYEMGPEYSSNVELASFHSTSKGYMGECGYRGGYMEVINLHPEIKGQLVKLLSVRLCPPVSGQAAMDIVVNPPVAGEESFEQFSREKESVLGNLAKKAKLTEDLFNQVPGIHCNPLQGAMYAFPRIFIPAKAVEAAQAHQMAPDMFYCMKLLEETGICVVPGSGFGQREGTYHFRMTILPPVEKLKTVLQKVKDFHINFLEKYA
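Inhibition is scored from Amplex Red fluorescence generated when pyruvate oxidase and HRP act on pyruvate released by GPT2. Reactions contain 10ng/uL enzyme, 250uM a-KG and 2mM L-alanine and run 30 min at room temperature.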
IP6K1 inh: blocks human inositol hexakisphosphate kinase 1. Q92551. IP6K1 kinase, ADP-Glo luminescence, 2 h; active compounds read low. activity change, % (series mostly up to about 58 µM). 0.81% of 140,000 active; in the data active = activity change below about -25%
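ADP-Glo luminescence measures ADP made by human IP6K1 during a 2 h RT reaction with ATP/IP6 (mix at 1.3 mM/130 uM); top library doses 57.5 and 19.1 uM final.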
SNCA expr inh: inhibitors of alpha-synuclein (SNCA) gene expression; HEK-293 SNCA-luciferase knock-in, luminescence, 24 h; Potency, µM (series often up to 57.2 µM), inactives show top-dose activity change, negative = inhibition, actives largely listed as inhibitors; 0.17% of 140,000 active; AID 1671194;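 note: potency is the fitted concentration of half-maximal effect; plate controls were DMSO cells for no effect and cell-free wells for full effect; nearly all actives have a fitted effect of over 45% in size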
HEK293 viab: cell viability loss counter-screen; Potency, µM (series often up to 57.1 µM), for the others: top-dose activity change, negative = cytotoxicity, usual class: cytotoxic; 0.12% of 150,000 active; HEK-293-SNCA-luc viability, GF-AFC fluorescence, 24 h;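 note: potency is the fitted concentration of half-maximal effect; 0% = DMSO-treated cells and -100% = medium-only wells without cells; nearly all actives have a fitted effect of over 30% in size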
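Cytotoxicity counterscreen: after 24 h compound treatment of genome-edited SNCA-luciferase HEK-293 cells, live-cell protease substrate GF-AFC read by fluorescence after 30 min; activity scaled between DMSO (0%) and medium-only (-100%), curves Hill-fitted.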
IP6K1 conf: human IP6K1 inhibition, confirmatory. shares compounds with IP6K1 inh. recombinant IP6K1 kinase, ADP-Glo luminescence, 2 h. Potency, µM (series often up to 49 µM), without a hit: at the top dose activity change, negative = inhibition, hits mostly inhibitors. 13% of 1,200 active. AID 1645852; note: potency is the fitted concentration of half-maximal effect; nearly all actives have a fitted effect of over 65% in size
Active calls of the source: *; i = inactive; ? = inconclusive; nt = no result shown; ! = not active in a repeat; [ ] = another dose, or the depositor's remark. An excerpt weighted towards active compounds, which were near 1.1% of everything screened. Unless noted, calls come from the whole dose curve; as a rule, active = well fitted curve in the direction sought with a large enough effect; inconclusive = small, poorly fitted or top-dose-only effect, or another doubt; inactive = no such curve, though single readings can be large; an effect the other way counts as inactive or inconclusive. Unless noted, % is set by controls: 0 for no effect and ±100 for the full control effect.

SMILES | GPT2 inhibitor | IP6K1 inh | SNCA expr inh | HEK293 viab | IP6K1 conf
O=C(Cc1ccccc1)Nc1cccc(-c2nc3cccnc3s2)c1 | nt | -19 | 70% | 6% | nt
CN1CCC[C@@H]1c1cccnc1 | i | -31* | 27%[25.6 µM] | 43%[23.9 µM] | -8%
COc1ccc2oc(=O)cc(CN3CCN(c4ccc(F)cc4)CC3)c2c1 | nt | -25* | 4% | -8% | -21%
CN1C(=O)NC(Cc2c[nH]c3c(Cl)cccc23)C1=O (stereo unspecified) | nt | nt | nt | nt | 23%
NC(=O)Cc1c[nH]c2ncc(-c3ccc4c(c3)OCO4)cc12 | -2%[88.5 µM] | -47* | 13%[87.6 µM] | 11%[87.6 µM] | 15µM*
Cn1cc(-c2cc(=O)c3ccnc(Nc4ccc5[nH]ccc5c4)c3o2)cn1 | i | -38* | -6%[87.6 µM] | -15%[87.6 µM] | ?
CSc1ccc(-c2cccc(C(=O)NCCNC(=O)c3ccc(Cl)cc3)c2)cc1 | -16% | 8 | -23% | -5%[12.5 µM] | nt
Cc1c(Cl)cccc1-n1ncc(C(=O)Nc2ccc(Br)cc2F)c1C1CCNCC1 | nt | -26* | -22% | 9% | ?
COc1cccc(NC(=O)C2CCN(S(=O)(=O)c3cc(-c4noc(C)n4)ccc3C)CC2)c1 | nt | -36* | -13% | -12% | -7%
COCCNc1nc(NCc2cccc(Cl)c2)c2cnn(C)c2n1 | nt | -39* | -24% | -19% | -7%
Nc1nc(Nc2cccc(Cl)c2)sc1C(=O)c1ccc(F)cc1 | nt | -27* | -13% | 2% | -30%
CC(=O)N1CCC(c2nnc3n2C(C(=O)NC2CCCCCC2)CC3)CC1 (stereo unspecified) | i | 5 | 15% | -2%[12.5 µM] | nt
O=C(NCc1ccco1)c1ccc2c(c1)N(Cc1ccc(Cl)cc1)C(=O)c1ccccc1S2 | nt | -26* | -20% | -22% | ?
C=CC1(C)C=C2C(=O)OC(=O)C3=C(CCCC3(C)C)C2(O)CC1 (stereo unspecified) | i | -10 | nt | -11% | nt
Nc1nc(Nc2ccc(S(N)(=O)=O)cc2)nn1C(=O)c1c(F)cccc1F | -3% | -35* | ? | ? | ?
O=C(c1ccc(C(F)(F)F)cc1)N1CCCN(c2ccnc3ccnn23)CC1 | i | 4 | -23% | -6% | nt
COc1ccc2nc3n[nH]c(C)c3c(NCCOCCO)c2c1 | ? | -7 | nt | 38% | nt
Cc1cc(=O)[nH]c2nnc(SCC(=O)NC(C)(C)C)n12 | nt | 3 | -16% | 1% | nt
CNC(=O)c1cc(C)nc2onc(C3CCN(C(=O)c4ccc(F)cc4)C3)c12 (stereo unspecified) | nt | 1 | nt | nt | nt
O=C(O)C1=CC(=C(c2ccc(O)c(C(=O)O)c2)c2ccc(O)c(C(=O)O)c2)C=CC1=O | i | nt | -1% | 7% | 1.5µM*
CN1CCC(Nc2nc(Nc3ccc(Oc4ccccc4)cc3)c3c(=O)[nH]cc(Br)c3n2)CC1 | i | -41* | nt | ? | ?
O=C(c1ccc2c(c1)OCO2)N1CCN(c2ccc3nnc(C4CC4)n3n2)CC1 | nt | 28 | nt | nt | nt
NC(=O)Cc1c[nH]c2ncc(-c3ccc(F)c(Cl)c3)cc12 | -13%[88.5 µM] | -36* | 5%[87.6 µM] | 4%[87.6 µM] | ?
Cc1nn(-c2ccccc2)c2c1C(C(C)C)N(C1CCN(C(=O)Cc3ccc(F)cc3)C1)C2=O (stereo unspecified) | nt | 0 | nt | nt | nt
COc1cc2ncnc(Nc3cccc(Br)c3)c2cc1OC | -5% | nt | 44% | 5% | ?
SMILES | GPT2 inhibitor | IP6K1 inh | SNCA expr inh | HEK293 viab | IP6K1 conf
Cc1ccc(Cl)cc1NC(=O)c1csnn1 | nt | -37* | -13% | -4% | ?
COc1ccc(CNC(=O)C(=O)NCC(c2ccco2)S(=O)(=O)c2ccc(Cl)cc2)cc1 (stereo unspecified) | nt | -29* | -5% | 4% | 20%
O=C(c1ccccc1)N1CCCN(c2ccnc3ccnn23)CC1 | -4%[88.5 µM] | -26* | 2%[87.6 µM] | 12%[87.6 µM] | 13%
O=C(NCCc1ccccc1)N1CCC(c2noc(COc3ccc(F)cc3)n2)C1 (stereo unspecified) | ? | 6 | 18% | 3% | nt
O=C(C1CCCN(C2CCN(c3ncnc4sccc34)CC2)C1)N1CCCC1 (stereo unspecified) | -16%[11.5 µM] | -28* | ? | -3% | -13%
CC(C)N(Cc1ccccc1)C(=O)c1cc2ccc3cccnc3c2[nH]1 | nt | 8 | 48% | -30% | nt
Cc1ccc(C(=O)Nc2noc3ccccc23)cc1 | -3% | -55* | nt | -10% | ?
COc1ccc(CN2CC(COc3ccc(OC)cc3)Oc3ncccc3C2=O)cc1 (stereo unspecified) | nt | 3 | nt | nt | nt
C=C[C@@H]1[C@H](O[C@@H]2O[C@H](CO)[C@@H](O)[C@H](O)[C@H]2O)OC=C(C(=O)O)[C@H]1CCOC(=O)/C=C/c1ccc(O)c(O)c1 | ? | 3 | nt | -11%[23.9 µM] | nt
COc1ccc(Nc2cc(C(=O)NCc3ccccc3)c3ccccc3n2)cc1 | nt | -44* | -5% | -1% | -10%
CCN1CC(c2ccccc2)CC2(CCN(C(=O)COC)CC2)C1 (stereo unspecified) | i | -27* | 5% | -8% | -12%
CCCCOc1ccccc1C1CC(=O)Nc2cc(OC)c(OC)cc21 (stereo unspecified) | nt | -3 | -2% | -16% | nt
Cc1cccn2c(=O)c(C(=O)NCCc3ccc(Cl)cc3)cnc12 | nt | 8 | 67% | -8% | nt
COC(=O)c1cc(NC(=O)CC2C(=O)OCCN2Cc2ccccc2)cc(C(=O)OC)c1 (stereo unspecified) | nt | -33* | -10% | 1% | 9%
COCCN1CCCC[C@]2(C[C@H](C(=O)O)[C@H](c3ccco3)N2C(=O)Cc2cccs2)C1=O | nt | -25* | nt | nt | ?
O=C(Cc1[nH]nc2ccccc12)N[C@H](c1ccc2c(c1)CCO2)C1CC(O)C1 (stereo partly specified) | i[11.5 µM] | -36* | 43% | 2% | -7%
CN(C)c1ccc(-c2cc(-c3ccc(=O)[nH]c3)c3cncn3c2)cc1 | i | 0 | 26%[87.6 µM] | -19%[87.6 µM] | -14%
O=C(Nc1ccc(F)cc1)c1nc2sccn2c1-c1ccc(F)cc1 | 3%[88.5 µM] | 26 | -23%[87.6 µM] | -6%[87.6 µM] | nt
O=C(O)CCCNc1cc(N2CCN(C3CCCCC3)CC2)c2noc3c2c1C(=O)c1ccccc1-3 | nt | -34* | ? | ? | ?
CC[C@H](O)[C@@H]1N(C(=O)c2csc(-c3cccs3)n2)C2CCC1(O)CC2 | nt | -8 | nt | nt | nt
COc1cc(Cl)c(C)cc1NC(=O)CSc1ncc(S(=O)(=O)c2ccc(C(C)(C)C)cc2)c(=O)[nH]1 | nt | -9 | 0% | 8% | nt
COc1ccc(-c2nc3ncccc3[nH]2)cc1 | 0%[88.5 µM] | -27*! | -26%[87.6 µM] | -17%[87.6 µM] | ?
CN(C)C(=O)C1CCc2nnc(-c3ccc(F)cc3)n21 (stereo unspecified) | i | 0 | -23%[87.6 µM] | -3%[87.6 µM] | nt
CCOc1ccc2c(n1)CCN(C(=O)Cc1cccc(OC)c1)C2 | -3% | -26* | 48% | 3%[12.5 µM] | -23%
CC(=O)Nc1ccc(NC(=O)Cn2ccn3nc4c(c3c2=O)CCCCC4)cc1 | ? | 9 | ? | -20% | nt

High-throughput results as filed in PubChem.
